# Measured values reported in PubChem BioAssay (NCATS).
# Records with an inconclusive call do not appear. Values without a mark were called inactive. Calls of active or inactive are those of the source. The call rests on the fitted dose curve; in most records, active means well fitted activation curve with a large enough effect; inconclusive means small, poorly fitted or top-dose-only effect; inactive means no such curve, though single readings can be large or run the other way.
# Target: Cellular tumor antigen p53 (Homo sapiens) (UniProt P04637)
# Experiment: Primary qHTS for small molecule compounds that upregulate eGFP-tagged delta133p53alpha (in N-terminal) cells. (AID 2060322); further: nearly all actives have a fitted effect of over 75% in size;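 on activation: series mostly up to about 56 µM; 0% = DMSO vehicle and 100% = reference activator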
# Details: NCI-H358 eGFP-delta133p53alpha fluorescence, 24 h; activation: active compounds read high
# Outline: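 NCI-H358 cells pre-induced 24 h with 10 ng/ml doxycycline to express N-terminal eGFP-delta133p53alpha, then dosed 24 h at 37C without doxycycline; fixed, Hoechst-stained, GFP intensity by laser scanning cytometry, normalized to DMSO (0%) and 57.5 uM 5-azacytidine (100%).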
# Potency means the concentration at half of the fitted maximal effect.
# Cellular tumor antigen p53 (Homo sapiens), sequence (P04637 whole entry, looked up): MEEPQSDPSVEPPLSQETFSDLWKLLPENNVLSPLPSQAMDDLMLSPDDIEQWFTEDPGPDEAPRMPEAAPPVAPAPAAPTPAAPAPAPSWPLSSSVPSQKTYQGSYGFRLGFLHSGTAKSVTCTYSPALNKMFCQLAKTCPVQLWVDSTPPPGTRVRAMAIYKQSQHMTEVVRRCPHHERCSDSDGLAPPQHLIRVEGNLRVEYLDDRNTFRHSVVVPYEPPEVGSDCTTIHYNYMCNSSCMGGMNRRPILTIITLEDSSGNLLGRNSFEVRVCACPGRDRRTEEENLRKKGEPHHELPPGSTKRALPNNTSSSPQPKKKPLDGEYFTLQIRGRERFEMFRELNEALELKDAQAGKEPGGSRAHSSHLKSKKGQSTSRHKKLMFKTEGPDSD
SMILES,activation,Potency
CC(=O)Nc1ccc(CC(=O)O)cc1,6.21%,–
O=C(NCCCN1CCOCC1)c1ccc(Cl)cc1,-23.2%,–
CCCSS/C(CCO)=C(\C)N(C=O)Cc1cnc(C)nc1N,–,30.9 µM (active)
CCC(=O)O[C@]1(C(=O)CO)CC[C@H]2[C@@H]3CCC4=CC(=O)CC[C@]4(C)[C@@H]3CC[C@@]21C,38%,–
CCOC(=O)c1cccc(N)c1,-1.67%,–
Oc1cn2c(n1)Nc1ccc(Cl)c(Cl)c1C2,-8.37%,–
NCCCC[C@H](N[C@@H](CCc1ccccc1)C(=O)O)C(=O)N1CCC[C@H]1C(=O)O,-3.95%,–
C=CC[C@@H]1C=C(C)C[C@H](C)C[C@H](OC)[C@H]2O[C@@](O)(C(=O)C(=O)N3CCCC[C@H]3C(=O)O[C@H](C(C)=C[C@@H]3CC[C@H](O)[C@H](OC)C3)[C@@H](C)[C@@H](O)CC1=O)[C@@H](C)C[C@@H]2OC,23.1%,–
CCOC(=O)C(=O)CCCCCCl,-5.02%,–
CO[C@H]1C[C@@H]2CC[C@@H](C)[C@@](O)(O2)C(=O)C(=O)N2CCCC[C@@H]2C(=O)O[C@H]([C@H](C)C[C@@H]2CC[C@H](OCCO)[C@H](OC)C2)CC(=O)[C@H](C)C=C(C)[C@@H](O)[C@@H](OC)C(=O)[C@H](C)C[C@H](C)C=CC=CC=C1C,24.4%,–
NS(=O)(=O)c1cc2c(cc1Cl)CN(C1CCCCC1)C2=O,20.9%,–
C1N2CN3CN1CN(C2)C3,–,27.6 µM (active)
CCOC1OC(=O)C[C@H]1NC(=O)[C@@H]1CCCN1C(=O)[C@@H](NC(=O)c1ccc(N)c(Cl)c1)C(C)(C)C (stereo partly specified),110%,–
Cc1cc(NS(=O)(=O)c2ccc(N)cc2)nc(C)n1,-13.4%,–
CC(C)(C)C(=O)OCOC(=O)C1N2C(=O)CC2S(=O)(=O)C1(C)C (stereo unspecified),3.95%,–
C[C@@H]1CC[C@@]2(OC1)O[C@H]1C[C@H]3[C@@H]4CC[C@H]5C[C@@H](O)CC[C@]5(C)[C@H]4CC(=O)[C@]3(C)[C@H]1[C@@H]2C,-17.6%,–
Nc1ccc(S(=O)(=O)Nc2ccccc2)cc1,-15.9%,–
CN(C(=O)C(Cl)Cl)c1ccc(OC(=O)c2ccco2)cc1,5.02%,–

SMILES,activation,Potency
Cc1[nH]c(C=C2C(=O)Nc3ccccc32)c(C)c1CCC(=O)O,–,24.3 µM (active)
CCc1cc(C(C)=NOCc2ccc(C3CCCCC3)c(C(F)(F)F)c2)ccc1CN1CC(C(=O)O)C1,10.9%,–
CCOCCn1c(C2CCN(CCc3ccc(C(C)(C)C(=O)O)cc3)CC2)nc2ccccc21,-6.69%,–
C[C@H]1C[C@@H]2[C@@H]([C@@H](O)C[C@@]3(C)[C@H]2CC[C@]3(O)C(=O)CO)[C@@]2(C)C=CC(=O)C=C12,-16.2%,–
C[C@H]1[C@H](NC(=O)/C(=N/OC(C)(C)C(=O)O)c2csc(N)n2)C(=O)N1S(=O)(=O)O (stereo in doubt),5.08%,–
O=S(=O)(O)c1cc(I)c(O)c2ncccc12,11.7%,–
N#CSCC(=O)O,1.69%,–
Clc1ccc(-c2nc3sccn3c2C=NOCc2ccc(Cl)c(Cl)c2)cc1,-15.4%,–
Cc1cc(C(C)(C)C)c(O)c(C(C)(C)C)c1,–,21.9 µM (active)
CC(=O)[C@@]1(O)CC[C@H]2[C@@H]3C[C@H](C)C4=CC(=O)C=C[C@]4(C)[C@@]3(F)[C@@H](O)C[C@@]21C,-11.7%,–
CN1CCN(c2c(F)cc3c(=O)c(C(=O)O)cn4c3c2OCN4C)CC1,-9.21%,–
CCC[C@H](N[C@@H](C)C(=O)N1[C@H](C(=O)O)C[C@@H]2CCCC[C@@H]21)C(=O)OCC,-15.3%,–
C=C1C[C@H]2[C@@H]3C=C(C)C4=CC(=O)CC[C@]4(C)[C@H]3CC[C@]2(C)[C@@]1(OC(C)=O)C(C)=O,-0.837%,–
NCCC(O)(P(=O)(O)O)P(=O)(O)O,-6.21%,–
COC(=O)c1cc(Cl)ccc1OC,2.51%,–
O=C1c2ccccc2S(=O)(=O)N1CCCCN1CCN(c2ncccn2)CC1,13.4%,–
Cc1ccc(N)cc1O,–,28.2 µM (active)
O=C(O)c1[nH]n(-c2ccc(S(=O)(=O)O)cc2)c(=O)c1N=Nc1ccc(S(=O)(=O)O)cc1,3.95%,–
